AMA1 RON2 block = qHTS for Inhibitors of AMA1-RON; Towards Development of Antimalarial Drug Lead: Primary Screen. Potency, µM (top dose mostly 58.2 µM), without a hit: at the highest dose activity change, negative = inhibition, actives largely listed as inhibitors. Plasmodium falciparum AMA1 (3D7) - RON2 peptide interaction. AlphaScreen AMA1-biotinylated RON2 peptide binding. 0.2% of 360,000 active. AID 720542, 2013;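 further: 0% = vehicle wells and -100% = peptide control; nearly all actives have a fitted effect of over 45% in size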
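AMA1 (3D7) with his tag at 25 nM final met compounds first, then biotinylated RON2 peptide at 25 nM; detection used donor plus acceptor beads, 10 µg/mL apiece, read by AlphaScreen after 30 min at room temperature.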
Pf growth 96h = Primary qHTS for delayed death inhibitors of the malarial parasite plastid, 96 hour incubation. Potency, µM (titrated, usually from 28.7 µM), without a hit: at the highest dose activity change, negative = inhibition, hits mostly inhibitors. P. falciparum luciferase reporter growth, 96 h. 6.9% of 320,000 active; further: on the % scale 0 is the no-effect control and ±100 the full control effect
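Two-generation exposure (96 h) targets delayed-death phenotype. Reporter parasites carrying integrated firefly luciferase, in red cells at 2% hematocrit and 0.05% parasitemia final, kept at 37 C, 5% CO2; luminescence loss indicates inhibition.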
Pf growth 48h = Primary qHTS for delayed death inhibitors of the malarial parasite plastid, 48 hour incubation. AID 504832, 2011. P. falciparum luciferase growth in erythrocytes, 48 h. Potency, µM (titrated, usually from 28.7 µM), for inactives: at the top dose activity change, negative = inhibition, hits mostly inhibitors. 5.9% of 310,000 active; further: on the % scale 0 is the no-effect control and ±100 the full control effect
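Here the parasites carry a stable luciferase gene and grow inside erythrocytes in Albumax-based RPMI medium with compound for one erythrocytic cycle. Activity is scored as loss of luminescent signal.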
SARS PLP yeast = qHTS of Yeast-based Assay for SARS-CoV PLP; S. cerevisiae expressing SARS-CoV PLpro, growth rescue; Potency, µM (top dose mostly 32.9 µM), inactives show at the highest dose activity, positive = growth rescue, most hits filed as activators; 0.19% of 330,000 active; AID 485353, 2010; calls by dose curve; further: 0% is about no effect; nearly all actives have a fitted effect of over 55% in size
* marks the source's active call; other numbers are inactive results; u = inconclusive; x = no result shown; [ ] = dose if it differs, or a comment. Hits are enriched below; roughly 9.4% of the tested compounds scored in any of these assays. Unless noted, the call rests on the fitted dose curve; in most records, active means well fitted curve in the direction sought with a large enough effect; inconclusive means small, poorly fitted or top-dose-only effect, or another doubt; inactive means no such curve, though single readings can be large; an effect the other way counts as inactive or inconclusive. Potency means the concentration at half of the fitted maximal effect.

SMILES	AMA1 RON2 block	Pf growth 96h	Pf growth 48h	SARS PLP yeast
Cc1ccc(C)c(S(=O)(=O)C(C#N)c2nc3ccccc3nc2N2CC(C)OC(C)C2)c1 (centres undefined)	3%	-24%	13µM*	-16%
Cc1cc(S(=O)(=O)N2CCN(c3c(C)cccc3C)CC2)ccc1F	18%	x	u	-22%
O=C(Nc1ccc([N+](=O)[O-])cc1)Nc1ccc(Cl)cc1F	-2%	33%	4.1µM*	-2%
CCOc1cccc2sc(N(CCCN(C)C)C(=O)c3ccc(C(=O)c4ccccc4)cc3)nc12	-15%	10µM*	u	-4%
COCCOc1ccc(C(F)(F)F)cc1NC(=O)Cc1ccc(S(=O)(=O)N2CCOCC2)s1	-8%	8.3µM*	12µM*	-2%
CC1CCN(c2nc3c(c(=O)[nH]c(=O)n3C)n2Cc2ccccc2)CC1	-5%	11%	x	-3%
COc1ccc(OC)c(C2=C/C(=C/c3ccccn3)C(=O)O2)c1	47%	5.2µM*	u	-5%
Cc1cccc2[nH]c3c(N4CC=C(c5ccc(F)cc5)CC4)ncnc3c12	-28%	u	10µM*	-5%
CC(C)CCNC(=O)NC(=O)Cn1cc(C(F)(F)F)ccc1=O	x	x	23%	7%
O=c1c2nnn(-c3cccc(F)c3)c2ncn1Cc1ccccn1	32%	u	52%	2%
CCOc1cc(C(=O)NCC(C)(C)CNC(=O)c2cc(OCC)c(OCC)c(OCC)c2)cc(OCC)c1OCC	-1%	x	x	x
COCC1CCN(Cc2cn(C)nc2-c2cccc(Cl)c2)C1 (centres undefined)	13%	24%	14%	1%
Cc1ccc(-n2cc(CNCC3CC(=O)N(C4CC4)C3)c(-c3cccc(C)c3)n2)cc1 (centres undefined)	-2%	12µM*	u	0%
CCSc1nc2c(c(=O)n1-c1ccc(F)cc1)SCC2	0%	2.9µM*	u	-1%
COC(=O)c1c(C)nc2c(c(SC)nn2-c2ccccc2)c1N	2%	x	u	18%
Cc1ccc(Cl)cc1N1CCN(C(=S)NCCc2ccccc2)CC1	17%	16%[1.15 µM]	-10%	-3%
CC1CCN(S(=O)(=O)c2ccc3[nH]c(=O)cc(C(=O)O)c3c2)CC1	-12%	2.9µM*	0%	-2%
CCN(CC)CCOC(=O)C(Cc1ccco1)Cc1cccc2ccccc12 (centres undefined)	25µM*	x	x	x
CCOc1ccc(C2C(C(=O)c3ccco3)=C(O)C(=O)N2CCCn2ccnc2)cc1OC (centres undefined)	-9%	28%	26%	-4%
CN(C)c1cc[n+](CC[n+]2ccc(N(C)C)cc2)cc1	6%	u	u	-12%
CCN1CCCC1=O	x	-16%	-5%	x
COc1ccc(S(=O)(=O)N2CCN(Cc3ccc4c(c3)OCO4)CC2)cc1	-7%	19%	3%	0%
CC(C)CNS(=O)(=O)c1ccc(CCC(=O)Nc2cc(Cl)ccc2Oc2ccccc2)cc1	28%	4.1µM*	x	10%
Nn1c(SCC(=O)NCc2ccccc2)nncc1=O	4%	25%	20%	-4%
CC(C)CC(COCc1ccc(F)cc1)N1CCN(C(=O)c2cccc(C(F)(F)F)c2)CCC1=O (centres undefined)	5%	13µM*	u	3%
SMILES	AMA1 RON2 block	Pf growth 96h	Pf growth 48h	SARS PLP yeast
Cc1ccc(S(=O)(=O)N2CCCOC2CNC(=O)C(=O)NCCc2ccco2)cc1 (centres undefined)	3%	x	x	x
CCC1CCCCN1CC(=O)c1c(C)[nH]c2ccccc12 (centres undefined)	42%	-27%	4%	-3%
COc1ccccc1C/C(N)=N/OC(=O)COc1ccc(C)cc1	34%	2.1µM*	1%	6%
CCN(CC)S(=O)(=O)c1ccc2c(c1)c(=O)c(C(=O)NCCc1ccc(OC)c(OC)c1)cn2C	6%	u	u	2%
Cc1ccccc1/C=C/c1nc2ccccc2c(=O)n1Cc1ccccc1	-1%	10µM*	u	7%
CCn1nc(/C=C/c2ccccc2)nc2c(=O)n(C)c(=O)nc1-2	11%	12µM*	-3%	0%
CCOc1cc(OCC)cc(C(=O)NCCCN2CCOCC2)c1	-9%	-26%	-5%	-2%
COc1ccc(CNC[C@@H](CCCCN(C)Cc2ccc(OC)cc2)N2C[C@H](c3ccccc3)N(CCc3ccc(Cl)c(Cl)c3)C(=O)C2=O)cc1	-6%	2.3µM*	1.7µM*	1%
O=C(N=Nc1c(O)[nH]c2ccc(Br)cc12)c1cc(-c2cccs2)nc2ccccc12	17%	7%	-1%	-2%

From PubChem
